RMI FANCM FP: disruptors of RMI1/RMI2 association with MM2 peptide – biochemical, fluorescence polarization, human, primary screen | AID 1159607, 2016 | RMI core complex with F-MM2 peptide; stronger effect = lower value | FP signal (polarization) at 33 µM | RMI core complex (RMI1/RMI2) binding to FANCM MM2 peptide, human | actives 0.58% (n = 70,000); in the data active means FP signal below about 40
* marks the source's active call; other numbers are inactive results; ! = not active in a repeat. Shown is part of a subset that was picked to be rich in hits.

For O=c1c2cnn(-c3ccccc3)c2nnn1/N=C\c1ccc([N+](=O)[O-])cc1 the results were RMI FANCM FP 43.
For Cc1onc(-c2c(Cl)cccc2Cl)c1C(=O)N[C@@H]1C(=O)N2[C@@H]1SC(C)(C)[C@@H]2C(=O)O the results were RMI FANCM FP 65.
For O=C1c2ccc3ccccc3c2-c2cccc3cccc1c23 the results were RMI FANCM FP -54.
For COc1c2c(cc3c1C(CC(=O)c1ccccc1)N(C)CC3)OCO2 (centres undefined) the results were RMI FANCM FP 67.
For CCOC(=O)N1CCN(C(=O)CSc2nc(N)c(NC(=O)c3cccs3)c(=O)[nH]2)CC1 the results were RMI FANCM FP 61.
Screening CS(=O)(=O)NCC(c1cccs1)N1CCc2ccccc2C1 (centres undefined) returned RMI FANCM FP 53.
c1ccc2c(c1)nc1n2CCN1 was read as RMI FANCM FP 65.
For COCCCN1C(=O)/C(=C/N2CCN(c3ccccc3)CC2)SC1=S the results were RMI FANCM FP 98.
`OC(COCc1ccccc1)CN1CCOCC1` (centres undefined) gave RMI FANCM FP 57.
Fc1ccc(Cn2nnc3c(SCc4ccccc4F)ncnc32)cc1 was read as RMI FANCM FP 61.
`COc1ccc(CNC(=O)CSc2ncc(S(=O)(=O)c3cccs3)c(N)n2)cc1` gave RMI FANCM FP 67.
CC(=O)c1c2c(n3ccccc13)C(=O)c1ccccc1C2=O was read as RMI FANCM FP 86.
Screening O=[N+]([O-])c1ccc(S(=O)(=O)c2ccccc2)cc1O returned RMI FANCM FP 62.
For CSc1ccccc1C(=O)Nc1sc2c(c1C(N)=O)CCN(C(C)C)C2 the results were RMI FANCM FP 80.
CCCCC(=O)Nc1sc2c(c1C(N)=O)CCN(C(C)=O)C2 was read as RMI FANCM FP 69.
`CCN(CC)S(=O)(=O)c1ccc(C(=O)Nc2nc3c(s2)COc2ccccc2-3)cc1` gave RMI FANCM FP 97.
For Fc1ccc(-c2csc(N/N=C\c3ccccc3)n2)cc1 the results were RMI FANCM FP 56.
Cc1ccc(S(=O)(=O)N=c2sc3cccc(C)c3n2C)cc1 was read as RMI FANCM FP 55.
Cn1nc2c(c1NC(=O)/C=C/c1cccs1)CCC2 was read as RMI FANCM FP 37*.
COc1ccc(-c2c3c(nc4sc(C(=O)c5ccc(Cl)c(Cl)c5)c(N)c24)CC(C)(C)CC3=O)cc1 was read as RMI FANCM FP 99.
N#Cc1ccc(-c2cccnc2)[nH]c1=O was read as RMI FANCM FP 58.
`CN1CCN(C(c2ccccc2)c2ccccc2)CC1` gave RMI FANCM FP 69.
Screening Cc1ccc2occ(C=O)c(=O)c2c1 returned RMI FANCM FP 17*.
For C=CCn1c(=NC(=O)CCS(=O)(=O)c2ccc(OC)cc2)sc2c(C)cc(C)cc21 the results were RMI FANCM FP 57.
For CCNc1nc(SCC(=O)NC(=O)Nc2ccccc2)nc2sc3c(c12)CCN(C)C3 the results were RMI FANCM FP 33*!.
Nc1nc2ncc(=O)[nH]c2c(=O)[nH]1 was read as RMI FANCM FP 26*.
CCOC(=O)c1cc(C#N)c2ccccn2c1=O was read as RMI FANCM FP 33*.
Screening N/C(CSc1ccccn1)=N/OCc1c(F)cccc1Cl returned RMI FANCM FP 58.
CCOC(=O)c1c(SCC(=O)c2ccc(C)cc2)nc(=O)[nH]c1C was read as RMI FANCM FP 63.
For O=C(Nc1c2c(nn1-c1ccc(F)cc1)CSC2)c1cc2ccccc2oc1=O the results were RMI FANCM FP 75.
For O=C(CCc1csc(NC(=O)c2ccc[nH]c2=O)n1)NCc1cccs1 the results were RMI FANCM FP 61.
`O=C(O)c1[nH]c(=O)[nH]c(=O)c1CN1CCCC1` gave RMI FANCM FP 70.
Screening Cn1nc2c(c1NC(=O)c1cc(Cl)ccc1Cl)CCC2 returned RMI FANCM FP 62.
For CC(=O)N1CCc2c(sc3nc(SCc4cccc([N+](=O)[O-])c4)n(-c4ccccc4)c(=O)c23)C1 the results were RMI FANCM FP 78.
Screening Cc1cc(C(=O)CSc2nc3sc4c(c3c(=O)n2-c2ccccc2)CCCC4)c(C)n1-c1cc(F)ccc1F returned RMI FANCM FP 93.
CCOC(=O)C1=C(N)C(=O)N(c2ccccc2)C1 was read as RMI FANCM FP 57.
For C1CCN2C[C@@H]3C[C@H](CN4CCCC[C@@H]34)[C@H]2C1 the results were RMI FANCM FP 59.
Screening COc1cccc(CSc2nc(CC(=O)Nc3nnc(C)s3)cc(=O)[nH]2)c1 returned RMI FANCM FP 34*.
Screening O=C(CCS(=O)(=O)c1ccc(F)cc1)Nc1nnc(-c2cccnc2)o1 returned RMI FANCM FP 57.
CCOC(=O)CCC(=O)NCc1ccc2[nH]c3c(c2c1)CCCC3 was read as RMI FANCM FP 55.
For O=C1c2ccccc2C(=O)c2c1ccc(O)c2O the results were RMI FANCM FP 53.
`COCCN1CCCc2ccc(NS(=O)(=O)Cc3ccc(Cl)cc3)cc21` gave RMI FANCM FP -27*.
Screening O=C1C(=Cc2ccc(-c3ccc(C(F)(F)F)cc3[N+](=O)[O-])o2)C(=O)c2ccccc21 returned RMI FANCM FP 59.
`Nc1ncnc2c1CCC2` gave RMI FANCM FP 82.
Screening CCN1CCc2c(sc(NC(=O)CS(=O)(=O)c3ccc(F)cc3)c2C(N)=O)C1 returned RMI FANCM FP 13*.
For Cc1ccc(C)c(S(=O)(=O)N=C2C=C(Br)C(=O)c3ccccc32)c1 the results were RMI FANCM FP -1*.
For COc1ccc(S(=O)(=O)N=C2C=C(Nc3cccc(C)c3)C(=O)c3ccccc32)cc1 the results were RMI FANCM FP 13*.
`Cc1cc(=S)nc(-c2ccccn2)[nH]1` gave RMI FANCM FP 55.
COc1ccc2nc(-c3ccc(OC)c(NC(=O)c4ccccc4C)c3)cn2n1 was read as RMI FANCM FP 73.
For COc1ccc(Nc2c(Cl)cc(OC)cc2Cl)cc1 the results were RMI FANCM FP 58.
`COCCNC(=O)C1Nc2nc(-c3cccs3)ccc2C(=O)N1C` (centres undefined) gave RMI FANCM FP 61.
Screening CC(C)(C)NC[C@H](O)COc1cccc2c1CCCC2=O returned RMI FANCM FP 55.
`O=C(O)CC(NS(=O)(=O)c1cc(S(=O)(=O)NC(CC(=O)O)c2ccccc2)c2cccc3c2c1NC3=O)c1ccccc1` (centres undefined) gave RMI FANCM FP 52.
`CCOc1ccc(-c2ccc(=O)n(CCNC(=O)NC3CCCCC3)n2)cc1` gave RMI FANCM FP 68.
For COc1cn(CC(=O)NCc2ccc3c(c2)OCO3)c(CSc2ccccc2)cc1=O the results were RMI FANCM FP 52.
For CN1CCC(/C=C/c2cccs2)=N1 the results were RMI FANCM FP 56.
O=C(CSc1ncc(-c2cccc(Cl)c2)o1)Nc1ccccc1C(F)(F)F was read as RMI FANCM FP 95.

Screening data: PubChem BioAssay, Small Molecule Screening Facility, UW Madison
